# From PubChem
# PLK1 PBD block = blocks phosphopeptide binding to human PLK1 polo-box domain | P53350 | Plk1 PBD binding of FITC phosphopeptide, fluorescence polarization | Potency, µM, without a hit: max response, negative = inhibition, usual class: inhibitors | 2.8% of 360,000 active; further: potency means the concentration at half of the fitted maximal effect; series mostly up to about 57 µM; on the % scale 0 is the no-effect control and ±100 the full control effect; nearly all actives have a fitted effect of over 65% in size
# G9a block = G9a (human) methyltransferase inhibition; Q96KQ7; G9a H3K9 monomethylation, AlphaScreen, 2 h; Potency, µM (series often up to 102 µM), for the others: at the highest dose activity, negative = inhibition, actives largely listed as inhibitors; 8.8% of 350,000 active; AID 504332; further: potency means the concentration at half of the fitted maximal effect; on the % scale 0 is the no-effect control and ±100 the full control effect; nearly all actives have a fitted effect of over 75% in size
#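 Signal arises when biotinylated H3K9 peptide, once monomethylated, bridges streptavidin donor and antibody-captured acceptor beads. Enzyme at 20 nM was preincubated 15 min with test compounds; peptide 500 nM and SAM 20 uM then reacted for 2 h.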
# PI5P4K alpha inh = inhibitors of human PI5P4K alpha | P48426 | PI5P4Kalpha enzyme, ADP-Glo luminescence, 60 min; stronger effect = lower value | max response, % | 1.2% of 330,000 active; active means max response of -50% or lower; inconclusive means between -30% and -50%; inactive means -30% or higher; further: value at the top dose of about 77 µM; on the % scale 0 is the no-effect control and ±100 the full control effect
#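 qHTS, 1536-well: enzyme/substrate mix, compound by pin tool, 5 microM ATP final; RT 60 min; ADP-Glo reagents 1 (45 min) then 2 (30 min); luminescence.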
# HP1b chromo inh = inhibitors of HP1-beta chromodomain binding to methylated histone tails | AlphaScreen HP1-beta / biotin-H3K9me3 peptide binding | P83916 | 0.56% of 390,000 active | AID 540317 | Potency, µM (series often up to 114 µM), inactives show top-dose activity change, negative = inhibition, most hits filed as inhibitors; further: potency means the concentration at half of the fitted maximal effect; nearly all actives have a fitted effect of over 70% in size
#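 HP1-beta protein (50 nM final) preincubated 30 min at room temperature with biotinylated H3(1-18)K9me3 peptide (50 nM) in PBS pH 7.4, 0.01% Tween-20, then compound added for 30 min. AlphaScreen streptavidin donor/nickel chelate acceptor beads (10 ug/mL final), 30 min dark, luminescence read.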
# JMJD2A Tudor = JMJD2A Tudor domain (human) inhibition; 4.4% of 390,000 active; O75164; AlphaScreen JMJD2A-Tudor / H3K4me3 peptide binding; Potency, µM (highest dose often 114 µM), inactives show at the highest dose activity change, negative = inhibition, usual class: inhibitors; further: potency means the concentration at half of the fitted maximal effect; on the % scale 0 is the no-effect control and ±100 the full control effect; nearly all actives have a fitted effect of over 50% in size
# BAZ2B block = blocks human BAZ2B; AlphaScreen BAZ2B-H3K14Ac peptide displacement; Potency, µM (top dose mostly 114 µM), without a hit: at the top dose activity change, negative = inhibition, usual class: inhibitors; AID 504333; Q9UIF8; 4.4% of 360,000 active; further: potency means the concentration at half of the fitted maximal effect; on the % scale 0 is the no-effect control and ±100 the full control effect; nearly all actives have a fitted effect of over 60% in size
#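 Inhibition is scored as reduced AlphaScreen emission. The BAZ2B/b-H3(5-23)K14Ac complex (50 nM each) in PBS pH 7.4, 0.01% Tween-20 meets compound (up to 110 uM) for 30 min at RT before bead addition.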
# The depositor's hits bear a star; u = inconclusive; x = no result given; ! = a repeat was not active; [ ] = dose if it differs, or a comment. Shown are actives, neighbours in structure and some others; about 12% of the full set was active somewhere. Unless noted, the call rests on the fitted dose curve; in most records, active means well fitted curve in the direction sought with a large enough effect; inconclusive means small, poorly fitted or top-dose-only effect, or another doubt; inactive means no such curve, though single readings can be large; an effect the other way counts as inactive or inconclusive.
SMILES,PLK1 PBD block,G9a block,PI5P4K alpha inh,HP1b chromo inh,JMJD2A Tudor,BAZ2B block
O=C(NCc1cccnc1)c1cc(C2CCCN(S(=O)(=O)c3ccccc3)C2)on1 (centres undefined),-11.1%,x,-5.3,x,x,x
CN(c1ccccc1C(=O)Nc1ccccc1-c1ccccc1)S(C)(=O)=O,1.4%,-1.6%,-5.0,22.7%,-11.1%,-6.3%
COc1cccc(CNCCCSc2nnnn2C)c1,x,-24.5%[59 µM],x,30.5%,-11.3%,-12.0%
CCCC(=O)N1c2ccccc2C(=C2SC(C(=O)OC)=C(C(=O)OC)S2)C(=S)C1(C)C,u,1.78µM*,-3.9,14.1µM*,-29.8%[11.4 µM],5.62µM*
CCOc1cccc(NC(=O)C2CC(=O)N(CC)C(=Nc3ccc(F)cc3)S2)c1 (centres undefined),x,-7.6%[59 µM],x,49.8%,5.9%,-2.0%
COC(=O)c1ccccc1NC(=O)COC(=O)c1ccc(C)c(NC(=O)c2ccco2)c1,2.1%,22.1%,x,34.8%,-17.0%,22.7%
Cc1cccc(NC(=O)/C(C#N)=C\c2cccnc2)c1,0.0%,50.1µM*,x,-4.2%,-13.7%,8.2%
CSc1nc2c(c(=O)[nH]c(=O)n2C)n1C/C=C(\C)Cl,-9.4%,39.8µM*,x,-10.8%,-7.7%,-7.7%
Cc1ccc(C(OCC(O)CNC(C)c2ccccc2)c2ccccc2)cc1 (centres undefined),2.8%,8.91µM*,23.6,u,1.26µM*,39.8µM*
CCN(CC)S(=O)(=O)c1ccc(N2CCOCC2)c(NC(=O)CN2C(=O)NC(C)(c3ccccc3)C2=O)c1 (centres undefined),-0.7%,15.8µM*,-0.9,38.0%,-20.3%,5.5%
COc1ccc(NC(=O)CCl)cn1,x,28.2µM*,x,x,x,79.4µM*
Cc1cccc(N2CCN(c3ccc(NC(=O)/C=C(/C(=O)O)c4ccccc4)cc3)CC2)c1,-4.0%,8.91µM*,-16.3,u,u,u
CCOC(=O)C(=O)Nc1cc(Cl)ccc1C,0.7%,12.1%[59 µM],1.1,12.8%,-11.7%,8.0%
C=CCn1c(C(CC)CC(C)(C)O)n[nH]c1=S (centres undefined),-1.2%,-1.7%[59 µM],6.5,x,-16.1%,-38.7%
S=c1[nH]c2cc(Cl)c3cccnc3c2o1,u,x,-52.7*,45.8%,-15.8%,7.4%
CCn1cc(S(=O)(=O)c2cccc(C)c2)c(=O)c2cc(F)c(N3CCCCC3C)cc21 (centres undefined),x,1.8%[59 µM],x,38.9%,-9.6%,0.3%
Cc1nn(CC(=O)OCC(=O)c2ccc(OC(F)F)cc2)c(C)c1[N+](=O)[O-],-0.4%,7.9%[2.33 µM],-5.3,74.9%,-16.3%,3.2%
COc1ccc(CCNC(=O)c2cc(-c3ccccc3OC)on2)cc1OC,0.1%,u,x,11.2%,-27.2%,-3.6%
COC(=O)c1ccc(C(=O)OC)c(NC(=O)CSCC(=O)O)c1,-0.4%,x,-0.6,27.1%,1.4%,0.6%
COc1cccc(/C=C/C(=O)N2CCN(S(=O)(=O)c3ccccc3)CC2)c1OC,5.2%,50.1µM*,0.9,29.2%,-2.0%,u
CC(=O)Nc1sc2c(c1C(c1cccc(Cl)c1)N1CCN(CCO)CC1)CCCC2 (centres undefined),-15.3%,50.1µM*,0.2,3.7%,u,u
Cc1csc(SC(C)C(=O)Nc2ccc(Cl)cn2)n1 (centres undefined),26.7µM*,18.0%[59 µM],0.2,-0.9%,0.8%[11.4 µM],-4.6%
CCOc1ccc(-c2nnc3ccc(SCC(=O)N4CCN(c5ccccc5)CC4)nn23)cc1,-0.1%,x,5.2,68.2%,-3.7%,x
Cn1cc(CCNC(=O)C2CCC(=O)N(CCc3ccc(Cl)cc3)C2)cn1 (centres undefined),0.7%,-15.4%,8.1,35.1%,4.1%,-13.9%
Cc1ccc2nc(NC(=O)CSc3nc(=O)n(CCN(C)C)c4c3CCCC4)sc2c1,-6.1%,u,6.6,-6.5%,-22.3%,-22.7%
SMILES,PLK1 PBD block,G9a block,PI5P4K alpha inh,HP1b chromo inh,JMJD2A Tudor,BAZ2B block
CCOC(=O)c1c(NC(=O)COc2cccc(C(F)(F)F)c2)sc2c1CCCCC2,x,5.62µM*,x,-21.0%,-15.0%,-7.1%
CCOc1cc(-c2sc(Nc3cc(C)ccc3OC)n[n+]2-c2ccccc2)ccc1OC,-23.8%,-41.9%[12.7 µM],u,-11.5%,56.2µM*,56.2µM*
Cc1ccc2occ(C3NC(C(=O)O)CS3)c(=O)c2c1 (centres undefined),0.0%,5.01µM*,-1.4,43.9%,4.5%,50.1µM*
COc1cc(C2c3c([nH]c(=O)[nH]c3=O)Nc3ccc4ccccc4c32)ccc1O (centres undefined),u,50.1µM*,-6.4,u,u,u
Cc1ccc2[nH]c(=O)c(CN(c3cccc(C)c3C)S(=O)(=O)c3ccccc3)cc2c1,-3.4%,43.5%,10.0,25.6%,-18.1%,-16.3%
CC(=O)N[C@@H](Cc1ccc(O)cc1)C(=O)N[C@H](C(=O)N[C@@H](C)C(=O)N[C@H](C#N)CC(=O)O)C(C)C,x,8.0%[12.7 µM],x,x,x,-3.3%
COc1ccc(Cl)cc1NC(=O)NC(C)c1ccncc1 (centres undefined),-7.5%,9.7%[59 µM],x,18.6%,-9.0%,1.7%
COc1ccc(Br)cc1/C=N/NC(=O)c1ccc(COc2ccc3c(c2)CCC3)o1,u,23.9%,6.3,-15.1%,-19.2%[11.4 µM],-0.5%
COc1nonc1NC(=O)CSc1nc2ccccc2[nH]1,26.7µM*,u,-15.4,2.6%,-21.2%[11.4 µM],0.0%
CC12CCC(C(=O)N(CSC(=S)N/N=C\c3ccccc3)C1=O)C2(C)C (centres undefined),3.36µM*,-9.4%[59 µM],u,-3.0%,-28.2%[11.4 µM],-32.4%
Cc1ccc(NC(=O)[C@@H]2CCCN2C(=O)[C@@H]2Cc3ccccc3CN2)c(C)c1,-8.2%,50.1µM*,7.3,37.5%,-9.6%,-16.6%
CC1(c2ccccc2)NC(=O)N(CC(=O)Nc2ccc(S(=O)(=O)Nc3ncccn3)cc2)C1=O (centres undefined),-10.8%,14.5%[2.33 µM],-1.6,24.7%,-0.7%,5.8%
Cc1cc(OCCCCn2ccnc2)cc(C)c1Cl,-16.4%,8.91µM*,-9.6,-0.3%,u,u
COc1ccc(-c2cc(C(F)(F)F)n3nc(C(=O)Nc4cc(Cl)cc(Cl)c4)cc3n2)cc1,x,7.9%[59 µM],x,31.0%,2.6%,-11.5%
CCOC(=O)c1cc2c(ccn2C)n1Cc1ccc(Cl)cc1,-9.2%,50.1µM*,23.4,-21.9%,56.2µM*,50.1µM*
COc1ccccc1N1CCN(C2CCN(C(=O)c3cccc(F)c3)CC2)CC1,-6.8%,8.91µM*,-8.6,u,28.2µM*,50.1µM*
Cc1ccc(NC(=O)CC2Oc3ccccc3NC2=O)cc1C (centres undefined),x,5.5%[59 µM],x,47.0%,-15.3%,-14.5%
COc1ccccc1N1CCN(C(=S)NC(=O)c2ccc([N+](=O)[O-])cc2)CC1,2.9%,x,1.9,x,x,x
c1ccc2c(c1)ncn2Cc1nnc2sc(-c3ccc4c(c3)OCO4)nn12,18.9µM*,x,-27.5,u,-33.8%,u
CCc1nnc(NC(=O)c2nc(S(=O)(=O)Cc3ccc(C)cc3)ncc2Cl)s1,23.8µM*,44.7µM*!,-16.8,-15.0%[57 µM],14.1µM*!,u
Cc1cc(C)c(S(=O)(=O)C(C)C)c(=O)[nH]1,23.8µM*,3.1%,-2.7,-17.8%,-10.0%,-2.1%
O=C(CC1Oc2ccccc2NC1=O)NCCc1ccccc1 (centres undefined),u,-13.0%,3.3,7.9%,u,41.1%
